In PubChem BioAssay:
Calls of active or inactive are those of the source. The rule behind the calls is not given here.

target: Pantothenate synthetase (Mycobacterium tuberculosis (strain ATCC 25618 / H37Rv)) (UniProt P9WIL5); assay: Recombinant Mtb pantothenate synthetase (PanC) inhibitors, coupled enzyme, confirmatory (AID 375); conditions: coupled enzyme assay; at 10 µM, active compounds read high;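 note: 0% = full reaction with vehicle and 100% = no enzyme background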
Sequence (P9WIL5 whole entry, looked up): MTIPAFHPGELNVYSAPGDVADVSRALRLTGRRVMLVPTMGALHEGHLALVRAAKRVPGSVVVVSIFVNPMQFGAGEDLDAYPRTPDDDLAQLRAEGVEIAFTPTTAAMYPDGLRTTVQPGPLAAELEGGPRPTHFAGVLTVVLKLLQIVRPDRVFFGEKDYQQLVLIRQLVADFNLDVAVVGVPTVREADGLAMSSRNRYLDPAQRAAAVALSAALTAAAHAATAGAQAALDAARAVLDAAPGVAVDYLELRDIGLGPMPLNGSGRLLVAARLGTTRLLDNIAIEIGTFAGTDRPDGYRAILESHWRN

| Structure (SMILES) | inhibition |
| --- | --- |
| CCOC(=O)C(CC)n1nc(C)n2c(cc3sccc32)c1=O (stereo not given) | 4% (inactive) |
| O=C(Nc1cnccn1)c1cccs1 | 0% (inactive) |
| COCc1[nH]nc2c1C(C1C=CCCC1)C(C#N)=C(N)O2 (stereo not given) | 0% (inactive) |
| Cc1ccc(S(=O)(=O)n2nc(OC(=O)c3ccco3)cc2N)cc1 | 2% (inactive) |
| COc1cc(-c2nc(-c3cccc(C(F)(F)F)c3)no2)cc(OC)c1OC | 0% (inactive) |
| Cc1nn(C(=O)c2ccc3c(c2)OCO3)c(N)c1-c1ccccc1 | 0% (inactive) |
| O=C(NCc1ccco1)c1ccc2c(=O)n(CC3CCCO3)c(=S)[nH]c2c1 (stereo not given) | 3% (inactive) |
| O=C(NCC(=O)N1CCC(N2CCCCC2)CC1)C1CCCCC1 | 3% (inactive) |
| CC(Sc1nc(-c2ccccc2)cc(C(F)(F)F)n1)C(=O)N1CCC(C(N)=O)CC1 (stereo not given) | 0% (inactive) |
| CCC(=O)c1ccc(OCCN2CCOCC2)cc1 | 4% (inactive) |
| CC1=C(C(N)=O)C(c2ccncc2)n2nc(-c3ccccc3Cl)nc2N1 (stereo not given) | 0% (inactive) |
| Cc1ccccc1NC(=O)Cc1nnc(SCC(=O)N2CCN(c3ccccc3)CC2)n1C | 4% (inactive) |
| CC1CCN(C(=O)CSc2nnc(Cc3cc(=O)[nH]c(=O)[nH]3)n2-c2ccc(Cl)cc2)CC1 | 4% (inactive) |
| CSc1nc2ccc(Nc3nc(N4CCOCC4)nc(N4CCOCC4)n3)cc2s1 | 2% (inactive) |
| O=C(CSc1nnc2ccccn12)c1ccccc1 | 0% (inactive) |
| Cc1ccc(-c2nc(N)n(C(=O)c3cccnc3)n2)cc1 | 0% (inactive) |
| COc1ccc(C2(C(=O)N3CCCC3)CCOCC2)cc1OC | 6% (inactive) |
| CCC(=O)c1ccc(OC(=O)c2ccc(Br)o2)cc1 | 7% (inactive) |
| COc1cccc2cc(C(=O)n3ccc(C)n3)c(=O)oc12 | 1% (inactive) |
| CCn1nc(C(=O)O)c(=O)c2cc3c(cc21)OCO3 | 5% (inactive) |

| Structure (SMILES) | inhibition |
| --- | --- |
| COc1ccccc1C(=O)Nc1ccc(S(=O)(=O)N2CCOCC2)cc1 | 6% (inactive) |
| CCCN1CCN(C(=O)Cn2cccc2C(=O)c2ccccc2)CC1 | 0% (inactive) |
| O=C(Nc1ccncc1)c1cccc(F)c1 | 6% (inactive) |
| Cc1onc(-c2ccccc2Cl)c1C(=O)N1CCc2ccccc21 | 0% (inactive) |
| Cc1ccc(NC(=O)CC2C(=O)NC3CCCCC3N2C(=O)c2ccc(F)cc2)cc1C (stereo not given) | 4% (inactive) |
| Cc1cc(=O)oc2c(CN3CCN(C)CC3)c(O)c(Cl)cc12 | 7% (inactive) |
| COc1ccc(CC(=O)NCc2cccs2)cc1 | 3% (inactive) |
| CC(=O)NC(CCS(C)(=O)=O)C(=O)Nc1cccc(C)c1 (stereo not given) | 3% (inactive) |
| O=C(CCCN1C(=O)c2ccccc2C1=O)Oc1ccc(F)cc1 | 1% (inactive) |
| CN1CCN(C(=O)C2CCN(S(=O)(=O)c3ccc4c(c3)oc(=O)n4C)CC2)CC1 | 0% (inactive) |
| CC(C)c1nnc(NC(=O)CCC(=O)NCc2ccc3c(c2)OCO3)s1 | 3% (inactive) |
| Cc1ccccc1-c1nc(CS(=O)(=O)CC(=O)NCc2ccc3c(c2)OCO3)c(C)o1 | 6% (inactive) |
| Cc1nc(N2CCN(c3ncccn3)CC2)c2oc3ccccc3c2n1 | 2% (inactive) |
| O=C(CCn1cccc1)N1CCc2ccccc21 | 0% (inactive) |
| CS(=O)(=O)N(CC(=O)N1CCCCCC1)c1ccccc1 | 8% (inactive) |
| CCn1cc(C2=NCC(C)O2)c2ccccc21 (stereo not given) | 2% (inactive) |
| Cc1ccc(NC2=NCC(=O)N2c2ccc3c(c2)OCCO3)c(C)c1 | 7% (inactive) |
| CC(C)c1nnc(NC(=O)c2ccc(N3C(=O)CCC3=O)cc2)s1 | 0% (inactive) |
| CCOC(=O)N1CCN(S(=O)(=O)c2ccc(OCC)c(C)c2)CC1 | 0% (inactive) |
| O=C(NC12CC3CC(CC(C3)C1)C2)c1cncc(O)c1 | 2% (inactive) |
